Records with an inconclusive call do not appear. The source made the active and inactive calls. The call rests on the fitted dose curve; in most records, active means well fitted inhibition curve with a large enough effect; inconclusive means small, poorly fitted or top-dose-only effect; inactive means flat fitted curve, though single readings scatter.
Experiments:
Assay in all cases: qHTS profiling for inhibitors of Plasmodium falciparum proliferation (AID 504749); further: nearly all actives have a fitted effect of over 60% in size
Settings in all cases: P. falciparum in erythrocytes, SYBR Green DNA, 72 h; series mostly up to 28.7 µM
[1] = system: CP265
Summary of the method: (§1)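 Quantitative HTS: compounds pinned into medium, infected erythrocytes added (0.3% parasitemia, 2.5% hematocrit), 72 h culture at 37 C under 5% CO2. Saponin/Triton lysis with SYBR Green I, overnight RT, then fluorescence read.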

[2] = system: CP266
Summary of the method: as §1

[3] = system: CP268
Summary of the method: as §1

[4] = system: CP269
Summary of the method: as §1

[5] = system: CP286
Summary of the method: as §1

[6] = system: CP291
Summary of the method: as §1

[7] = system: CP297
Summary of the method: as §1

[8] = system: CP305
Summary of the method: as §1

[9] = system: CP315
Summary of the method: as §1

[10] = system: CP325
Summary of the method: as §1

[11] = system: CP329
Summary of the method: as §1

[12] = system: CP335
Summary of the method: as §1

[13] = system: DFO2036
Summary of the method: as §1

[14] = system: DIV14
Summary of the method: as §1

[15] = system: DIV17
Summary of the method: as §1

[16] = system: DIV30
Summary of the method: as §1

[17] = system: ECU
Summary of the method: as §1

[18] = system: FAB9
Summary of the method: as §1

[19] = system: GB4
Summary of the method: as §1

[20] = system: JCK
Summary of the method: as §1

[21] = system: N140
Summary of the method: as §1

[22] = system: P93_24
Summary of the method: as §1

[23] = system: P94_40
Summary of the method: as §1

[24] = system: PAD
Summary of the method: as §1

[25] = system: PC15
Summary of the method: as §1

[26] = system: PC26
Summary of the method: as §1

[27] = system: PC49
Summary of the method: as §1

[28] = system: SC27B
Summary of the method: as §1

[29] = system: TAB109
Summary of the method: as §1

[30] = system: TAB113
Summary of the method: as §1

[31] = system: TAB165
Summary of the method: as §1

Measured: Potency

CC(C)(O)c1ccccc1CC[C@H](SCC1(CC(=O)O)CC1)c1cccc(/C=C/c2ccc3ccc(Cl)cc3n2)c1
inactive: all assays above

Source: PubChem BioAssay (NCATS)
